Only some compounds are listed: those with a hit (about 12% of all), similar ones and a draw of the others.
HP1b binding inh – HP1-beta chromodomain-methylated histone interaction inhibition | Potency, µM (top dose mostly 114 µM), for the others: top-dose activity change, negative = inhibition, hits mostly inhibitors | actives 0.56% (n = 390,000) | AlphaScreen HP1-beta / biotin-H3K9me3 peptide binding | P83916; note: nearly all actives have a fitted effect of over 70% in size
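AlphaScreen: HP1-beta (50 nM) preformed 30 min with biotin-H3(1-18)K9me3 peptide (50 nM) in PBS pH 7.4, 0.01% Tween-20. Compound added for 30 min at RT, then streptavidin donor/nickel chelate acceptor beads (10 ug/mL) for 30 min.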
BAZ2B inh – inhibitors of human BAZ2B bromodomain | Q9UIF8 | AlphaScreen BAZ2B-H3K14Ac peptide displacement | actives 4.4% (n = 360,000) | Potency, µM (titrated, usually from 114 µM), for the others: at the top dose activity change, negative = inhibition, most hits filed as inhibitors; note: % is set by controls: 0 for no effect and ±100 for the full control effect; nearly all actives have a fitted effect of over 60% in size
Target sequence (Q9UIF8 whole entry, looked up): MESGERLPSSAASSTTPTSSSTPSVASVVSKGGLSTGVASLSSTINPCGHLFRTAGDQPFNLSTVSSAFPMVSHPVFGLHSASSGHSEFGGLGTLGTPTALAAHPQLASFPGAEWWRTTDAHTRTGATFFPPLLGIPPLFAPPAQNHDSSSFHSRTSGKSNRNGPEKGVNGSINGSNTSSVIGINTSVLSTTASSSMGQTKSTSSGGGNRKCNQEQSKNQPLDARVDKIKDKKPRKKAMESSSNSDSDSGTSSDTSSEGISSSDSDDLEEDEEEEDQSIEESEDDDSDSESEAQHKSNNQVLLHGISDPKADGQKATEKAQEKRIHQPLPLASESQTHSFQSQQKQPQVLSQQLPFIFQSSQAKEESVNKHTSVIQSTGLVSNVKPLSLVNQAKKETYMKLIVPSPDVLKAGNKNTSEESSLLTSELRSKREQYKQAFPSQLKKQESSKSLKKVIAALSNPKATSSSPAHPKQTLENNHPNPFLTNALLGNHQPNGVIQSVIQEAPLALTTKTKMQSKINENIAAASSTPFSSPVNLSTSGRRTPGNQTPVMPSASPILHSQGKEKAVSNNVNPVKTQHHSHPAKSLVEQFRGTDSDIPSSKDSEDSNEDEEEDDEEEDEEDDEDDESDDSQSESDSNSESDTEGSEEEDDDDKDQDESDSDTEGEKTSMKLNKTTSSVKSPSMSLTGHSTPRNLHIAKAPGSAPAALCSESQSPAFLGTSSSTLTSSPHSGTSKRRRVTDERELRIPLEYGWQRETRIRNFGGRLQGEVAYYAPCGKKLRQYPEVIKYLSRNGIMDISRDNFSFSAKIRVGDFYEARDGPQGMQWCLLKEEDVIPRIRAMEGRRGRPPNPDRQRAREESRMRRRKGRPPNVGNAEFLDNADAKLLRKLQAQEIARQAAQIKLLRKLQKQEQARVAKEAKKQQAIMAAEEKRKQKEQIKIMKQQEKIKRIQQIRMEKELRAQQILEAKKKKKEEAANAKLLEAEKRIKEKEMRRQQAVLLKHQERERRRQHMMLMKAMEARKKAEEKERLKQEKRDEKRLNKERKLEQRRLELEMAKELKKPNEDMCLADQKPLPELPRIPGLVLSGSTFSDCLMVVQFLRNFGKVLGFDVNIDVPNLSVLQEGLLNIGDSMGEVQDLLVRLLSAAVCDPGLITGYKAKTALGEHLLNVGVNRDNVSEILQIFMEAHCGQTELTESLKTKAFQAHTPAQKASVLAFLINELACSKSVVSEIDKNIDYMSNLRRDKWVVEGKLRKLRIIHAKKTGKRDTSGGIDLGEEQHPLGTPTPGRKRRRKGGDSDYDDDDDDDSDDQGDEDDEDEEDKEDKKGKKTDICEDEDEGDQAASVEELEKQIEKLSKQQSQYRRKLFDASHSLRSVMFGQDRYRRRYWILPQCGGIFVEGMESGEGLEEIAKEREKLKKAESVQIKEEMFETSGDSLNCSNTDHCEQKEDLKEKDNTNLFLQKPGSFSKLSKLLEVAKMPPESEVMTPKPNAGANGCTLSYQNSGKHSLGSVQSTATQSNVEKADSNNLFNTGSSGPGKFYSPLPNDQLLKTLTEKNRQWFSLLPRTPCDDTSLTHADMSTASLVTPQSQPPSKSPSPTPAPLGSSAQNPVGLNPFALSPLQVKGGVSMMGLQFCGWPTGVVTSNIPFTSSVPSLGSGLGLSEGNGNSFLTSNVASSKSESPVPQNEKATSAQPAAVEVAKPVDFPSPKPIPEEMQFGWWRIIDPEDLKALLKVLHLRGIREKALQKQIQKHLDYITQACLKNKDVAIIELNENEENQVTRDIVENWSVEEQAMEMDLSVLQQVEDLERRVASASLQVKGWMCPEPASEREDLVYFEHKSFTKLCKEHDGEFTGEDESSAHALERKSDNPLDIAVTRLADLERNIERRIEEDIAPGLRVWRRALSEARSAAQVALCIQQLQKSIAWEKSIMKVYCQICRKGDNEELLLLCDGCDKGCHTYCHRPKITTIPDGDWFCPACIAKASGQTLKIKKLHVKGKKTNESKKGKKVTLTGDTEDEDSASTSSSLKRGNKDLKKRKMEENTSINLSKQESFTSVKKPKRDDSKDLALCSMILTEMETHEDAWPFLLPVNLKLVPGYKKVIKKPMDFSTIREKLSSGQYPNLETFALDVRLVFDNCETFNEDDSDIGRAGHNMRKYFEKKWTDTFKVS
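BAZ2B 50 nM plus b-H3(5-23)K14Ac 50 nM, PBS pH 7.4/0.01% Tween-20, 30 min RT; compound added (max 110 uM), 30 min RT; streptavidin donor/Ni-chelate acceptor beads 10 ug/mL final, 20 min dark; AlphaScreen read.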
G9a block – blocks human histone lysine methyltransferase G9a; actives 8.8% (n = 350,000); Potency, µM (highest dose often 102 µM), without a hit: at the top dose activity, negative = inhibition, most hits filed as inhibitors; G9a H3K9 monomethylation, AlphaScreen, 2 h; Q96KQ7; note: % is set by controls: 0 for no effect and ±100 for the full control effect; nearly all actives have a fitted effect of over 75% in size
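Readings reflect AlphaScreen signal from monomethyl-H3K9 antibody detection. HMT at 20 nM; substrate b-H3K9 500 nM; cofactor SAM 20 uM; 2 h RT reaction; compounds tested as titrations in qHTS with 15 min preincubation.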
Sfp PPTase inh – blocks B. subtilis Sfp PPTase activity; Potency, µM, inactives show largest response in the series, negative = inhibition, hits mostly inhibitors; Q9F4F7; AID 1490; actives 3.5% (n = 310,000); Biochemical Sfp PPTase activity, qHTS;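 note: the enzyme is Sfp with the accession as filed and its product quenches rhodamine fluorescence; 0% = enzyme reaction without inhibitor and -100% = no enzyme wells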
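Compounds were incubated with enzyme (final 15 nM) for 15 min at room temperature before substrate addition started the reaction. Fluorescence at 525 nm excitation, 598 nm emission was recorded immediately and after 30 minutes.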
JMJD2A Tudor inh – JMJD2A Tudor domain (human) inhibition. actives 4.4% (n = 390,000). O75164. AID 504339. AlphaScreen JMJD2A-Tudor / H3K4me3 peptide binding. Potency, µM (titrated, usually from 114 µM), without a hit: top-dose activity change, negative = inhibition, actives largely listed as inhibitors; note: % is set by controls: 0 for no effect and ±100 for the full control effect; nearly all actives have a fitted effect of over 50% in size
* = called active by the depositor; ? = inconclusive; nt = no result given; ! = not active in a repeat; [ ] = another dose, or the depositor's remark. Calls come from the whole dose curve; as a rule, active = well fitted curve in the direction sought with a large enough effect; inconclusive = small, poorly fitted or top-dose-only effect, or another doubt; inactive = no such curve, though single readings can be large; an effect the other way counts as inactive or inconclusive. Potency is the fitted concentration of half-maximal effect.

SMILES	HP1b binding inh	BAZ2B inh	G9a block	Sfp PPTase inh	JMJD2A Tudor inh
CC(=O)c1c(C)n(Cc2ccccc2)c2ccc(O)cc12	35%	-34%	6%	3%	-10%
COC(=O)C1=C(c2ccccc2OCc2ccccc2)C[C@@H]2CC[C@H]1N2C(=O)NCc1ccc(N(C)C)cc1	-23%	28µM*	-6%[0.501 µM]	nt	20µM*
O=[N+]([O-])c1ccc(N2CCNCC2)cc1N1CCCCCC1	5%	?	?	-6%	?
NC(=O)CSc1nc2cc(S(=O)(=O)N3CCOCC3)ccc2o1	?	nt	nt	nt	-23%
CN1CCN(c2ccc([N+](=O)[O-])c(NCC3CCCO3)c2)CC1 (stereo not drawn)	-7%	6%	28µM*	5%	-23%
C/C(=N\Nc1cccc2ccccc12)c1c(O)n(Cc2ccccc2)c(=O)[nH]c1=O	?	?	1.6µM*	?	79µM*
COc1ccccc1CC(=O)N1CCN(CCc2ccccc2)CC1	9%	-17%	19%	8%	-19%
CCCCC(CC)COCCCN=Cc1c(O)[nH]c(=S)[nH]c1=O (stereo not drawn)	73%	-34%	?	?	-8%
c1cc2c(cc1[C@H]1OC[C@@H]3[C@H]1CO[C@H]3c1ccc3c(c1)OCO3)OCO2	nt	nt	nt	-14%	nt
CCC(C)n1c(O)c(C=NC(C)c2ccccc2)c(=O)[nH]c1=S (stereo not drawn)	9%	-22%	nt	-4%	?
Cn1c(O)c(C(c2ccccn2)c2c(O)n(C)c(=S)n(C)c2=O)c(=O)n(C)c1=S	7%	5µM*	4µM*	?	4µM*
O=C1NC(=O)C(=Cc2ccc3ccccc3c2)C(=O)N1	37%	-2%	-40%[12.7 µM]	40µM*	-19%
CC(C)[C@@H]1CN[C@H](C(=O)O)[C@@H]1CC(=O)O	nt	nt	nt	-38%	nt
O=[N+]([O-])c1cc(S(=O)(=O)c2ccc(O)c([N+](=O)[O-])c2)ccc1O	?	50µM*	?	-2%	56µM*
COc1ccc(CN2C(=O)NC(=O)/C(=C/c3ccc([N+](=O)[O-])s3)C2=O)cc1	28µM*	25µM*	8.9µM*	20µM*	22µM*
CNc1ccccc1C(=O)O	nt	nt	nt	0%	nt
CC/C(=N\NC(=O)Nc1ccccc1)c1c(O)n(Cc2ccccc2)c(=O)[nH]c1=O	40%	-2%	-22%	7%	-27%
CC1=C[C@H]2[C@]3(O)C(C=C(CO)C[C@]2(O)C1=O)[C@@H]1C(C)(C)[C@]1(O)[C@H](O)[C@H]3C (stereo partly drawn)	nt	nt	nt	4%	nt
Cc1[nH]c2ccc(OC(F)(F)F)cc2c1CCNCc1ccc(Cl)cc1	?	50µM*	?	-28%	13µM*
CC1Cc2c(cnc3c2CN(C)CC3)CO1 (stereo not drawn)	nt	nt	nt	-24%	nt
COc1ccc(CNCCc2ccc3c(c2)OCO3)cc1Br	-15%	50µM*	5µM*	?	18µM*
Cc1ccc(N2C(=O)NC(=O)/C(=C\c3ccc(N4CCOCC4)cc3)C2=O)cc1	37%	1%	?	18µM*	-13%
Cc1nn(-c2ccccc2)c2c1P(=O)(O)/C(=C1\N(C)c3ccccc3C1(C)C)C=N2	37%	-8%	?	-10%	-17%
CC1CC[C@@]2(OC1)OC1C(O)C3C4CC[C@H]5CC(O[C@@H]6O[C@@H](CO)[C@H](OC7OC(CO)C(O)C(OC8OCC(O)C(O)[C@H]8O)[C@@H]7O[C@@H]7OC(CO)[C@H](O)[C@@H](O[C@@H]8OC(CO)C(O)C(O)C8O)C7O)C(O)C6O)C(O)C[C@]5(C)C4CC[C@]3(C)C1C2C (stereo partly drawn)	nt	nt	5%[2.33 µM]	2%	nt
C[C@@H]1C(=O)O[C@H]2CC34[C@H]5C[C@@H](C(C)(C)C)[C@]36[C@@H](OC(=O)[C@@H]6O)O[C@@]4(C(=O)O5)[C@]21O (stereo partly drawn)	22%	35%	28%[12.7 µM]	nt	-12%
SMILES	HP1b binding inh	BAZ2B inh	G9a block	Sfp PPTase inh	JMJD2A Tudor inh
O=C1NC(=S)NC(=O)C1=Cc1ccc2c(c1)CCN2CCCCl	?	25µM*	10µM*	16µM*	7.9µM*
O=C(O)Cc1cccnc1C(=O)O	nt	nt	?	16µM*	nt
CCN1CC2(OC(=O)c3ccccc3NC(C)=O)CCC(OC)[C@]34C1[C@H](CC23)[C@@]1(O)C[C@H](OC)[C@H]2CC4C1(O)[C@H]2OC (stereo partly drawn)	nt	nt	nt	-6%	nt
COc1ccc(N2C(=O)CS(=O)C(c3ccccc3)C2=O)cc1 (stereo not drawn)	13µM*	?	0.71µM*	1.6µM*	8.9µM*
Cc1cc2ccccc2n1CCNC(=O)COc1ccccc1	?	?	50µM*	7%	20µM*
O=C(O)c1cccc2c1NC(C(=O)O)C1CC(Sc3ccccc3[N+](=O)[O-])C(Cl)C21 (stereo not drawn)	-93%	6.3µM*	10µM*	25µM*	14µM*
O=C1CCCC2C3CC(CN12)C1CCCCN1C3 (stereo not drawn)	nt	nt	nt	-8%	nt
COP(=S)(OC)Oc1ccc(S(=O)(=O)N(C)C)cc1	nt	nt	10µM*	35µM*	nt
CC(C)(C)P(=O)(N1CCOCC1)N1CCOCC1	27%	2%	2%	12%	-6%
CC(=O)OCC(=O)C1CCC2C3CC=C4CC(O)CC[C@@]4(C)C3CC[C@]12C (stereo partly drawn)	nt	nt	-23%[2.33 µM]	3%	nt
COc1ccc(CCN)cc1O	47%	nt	?	29%	-3%
O=C(COc1ccccc1/C=C1/NC(=O)NC1=O)Nc1ccccc1	-7%	-9%	?	4%	-17%
O=C(O)c1cc(O)c(O)c(O)c1	nt	nt	2µM*	8.9µM*!	nt
O=C1NC(=O)N(Cc2ccc(F)cc2)C(=O)/C1=C\c1ccc([N+](=O)[O-])s1	?	35µM*	6.3µM*	40µM*	20µM*
O=C(c1csnn1)N1CCC2(CC1)CN(Cc1ccncc1)C2	nt	nt	12%[12.7 µM]	-9%	nt
CCCCCCC(=O)OC1CC(C)(C)NC(C)(C)C1	nt	nt	2%[59 µM]	-5%	nt
NC(N)=N/N=C/c1cn(-c2ccccc2)nc1-c1cccs1	3%	?	-8%	79µM*	?
CCN1C[C@@]2(COC)[C@H]3[C@@H](OC)[C@H]4C1[C@@]3([C@H](OC)C[C@@H]2O)[C@H]1C[C@@]2(O)[C@@H](OC(=O)c3ccccc3)[C@@H]1[C@@]4(OC(C)=O)[C@H](O)[C@@H]2OC	nt	nt	11%[21.5 µM]	6%	nt
O=C1NC(=O)N(c2ccc(Cl)cc2)C(=O)/C1=C/c1coc2ccc(O)cc2c1=O	-1%	-30%	16µM*	45µM*	100µM*
CC[C@]1(C2=NCCN2)Cc2ccccc2O1	nt	nt	nt	4%	nt
CC(C)(C)C(O)C(Cc1ccc(Cl)cc1Cl)n1cncn1 (stereo not drawn)	nt	nt	nt	22%	nt
CCOC(=O)c1ccc(N2C(=O)CC(N3CC=C(c4ccc(F)cc4)CC3)C2=O)cc1 (stereo not drawn)	1%	8%	3.2µM*	32µM*	-34%
